# ChEMBL document CHEMBL3988442, “University of Dundee, Small-Polar-MMV Screening Library” (2021)
# In all, about 48,000 compounds went through this assay and about 13,000 (27%) showed an effect of 50% or more. Some of the results follow.
# Tested on: Wolbachia pipientis
# Assay: Anti-Wolbachia Cell-Based Screen
# Format: functional
# Parameters: scale not given: in the data most compounds retested in dose-response had high values
# Conditions: 5 µM
row,SMILES,Percent Effect [%]
1,COc1cc(F)ccc1C(C(=O)O)N1CCN(C2CCCCC2)CC1 (stereo not given),-11.47
2,Cc1noc(C)c1C(=O)NCC(c1ccc(F)cc1)N(C)C (stereo not given),-4.601
3,O=C(NC1CC(=O)N(C2CC2)C1)c1cccs1 (stereo not given),3.357
4,CS(=O)(=O)CCC(=O)N(Cc1c(F)cccc1F)C1CCCC1,-8.645
5,COc1ccc(-c2nc(CC(=O)N(C)CCC#N)cs2)cc1OC,-11.11
6,CCN1CC(COC(C)(C)C)Oc2ccncc2S1(=O)=O (stereo not given),103.5
7,O=C(c1ccc(Cl)cc1)N1CCCn2nnc(Cn3cccn3)c2C1,10.27
8,CC(C)=CCS(=O)(=O)Cc1noc(CC(C)C)n1,-4.798
9,Cl.Cl.O=C(NCc1cncc2c1CCN(C1CCOCC1)C2)c1ccco1,116
10,Cn1cc(Br)cc(NC(=O)CC2CCC2)c1=O,5.375
11,Cc1ccoc1C(=O)N1CC[C@H]2[C@H](C[C@@H](CN3CCCC3)N2C)C1.O=C(O)C(F)(F)F.O=C(O)C(F)(F)F,96.15
12,Cn1ccnc1SCCNc1ccnc(C(F)(F)F)n1,2.447
13,COC[C@]12COC[C@H]1CN(Cc1ccc3c(c1)OCO3)C2.O=C(O)C(F)(F)F,110.8
14,COc1c(CNCCNC(=O)c2ccc(C)cc2)c(C)nn1C,-13.57
15,Cc1cc(C(=O)N2CCc3c(ncnc3N3CCOCC3)C2)[nH]n1,-12.68
16,CCOc1ccc(C(=O)N2C[C@H]3CC[C@@H]2CN(C)C3)cc1OCC,-32.38
17,CC(NC(=O)CCN1CCOC1=O)(c1ccccc1)c1ccccc1,8.215
18,Cc1nc(CCCNC(=O)[C@H]2CNC[C@@H](C(=O)N3CCCC3)C2)sc1C,84.73
19,Cc1nn(C)c(C)c1CCC(=O)N1CCCC1Cn1cccn1 (stereo not given),11.22
20,CCC1(CNCc2ncc[nH]2)CCCC1,-14.89
21,NS(=O)(=O)CCNC(=O)c1ccc(-c2ccc(F)cc2)cc1F,-11.53
22,CC(C)Oc1cccc(C(=O)C2CCCN(C(=O)c3ncn[nH]3)C2)c1 (stereo not given),-4.294
23,CC(C)NCc1cccnc1N1CCN(c2ccccn2)CC1,-3.713
24,O=C(c1ccccc1)N1Cc2nccn2CC(Cn2ncccc2=O)C1 (stereo not given),106.9
25,O=C(c1cnc(COc2ccccc2)nc1O)N1CCC(F)(F)CC1,10.39
26,COCCN(C)c1nc(-c2ccncc2)nc2c1CCN(C(C)=O)C2,5.956
27,Cc1cc(-c2cncnc2)nc(C2CCCN2S(C)(=O)=O)n1 (stereo not given),120.6

row,SMILES,Percent Effect [%]
1,Cc1[nH]c2c(F)cccc2c1CC(=O)NCc1csc(N(C)C)n1,-5.819
2,COc1ccc(CNC(=O)Nc2cccnc2N2CCCC2)cc1O,5.848
3,CCc1ccc2nc(NCCOCCO)cc(C)c2c1,107.5
4,C[C@@H]1CN(C(=O)c2ccc[nH]2)C[C@]12CCN(CCN1CCCC1)C2=O.O=C(O)C(F)(F)F,108.3
5,COc1ccccc1Oc1ncccc1CNC(=O)C(C)CN (stereo not given),1.057
6,CC1c2ncc(CN3CCN(C)CC3)n2CCN1Cc1cnn(C)c1.O=C(O)C(F)(F)F.O=C(O)C(F)(F)F.O=C(O)C(F)(F)F (stereo not given),96.74
7,N#CCCSc1sc2c(O)cc(O)nc2c1C#N,107.9
8,COc1ccc(OC)c(CNCc2c(C)nc3sc(C)cn23)c1,17.49
9,CCOc1cccc(CCNC(=O)Cc2ccn[nH]2)n1,-27.67
10,O=C(NCCCNc1ccc(C(F)(F)F)cn1)c1ccc(F)cc1F,139.7
11,O=C(CC1CC1)NCc1cc(=O)n2c(n1)CN(Cc1ccoc1)CCC2,68.76
12,CN(C)CC1(O)CCCN(Cc2cnc(-c3ccco3)nc2)CC1 (stereo not given),2.959
13,Cc1noc([C@@]23CCO[C@@H]2CCN(C(=O)c2sccc2C)C3)n1,-13.91
14,C[C@@H]1CN(c2cccnn2)CC[C@@]1(O)C1CCOCC1,104.1
15,CCOc1cc(CN(C)CCOC)ccc1OC(F)F,9.652
16,CC(NCCn1c(=O)oc2ccccc21)c1ccccn1 (stereo not given),-1.92
17,O=C(c1ncoc1C1CCCO1)N1CC2(CCCC2)c2ccccc21 (stereo not given),-7.876
18,O=C(O)C(F)(F)F.c1csc(CN2C[C@H](OCC3CCOCC3)[C@H]3COC[C@H]32)n1,78.63
19,O=C(NS(=O)(=O)c1ccc(F)c(F)c1)c1cscn1,8.824
20,CN(CCCc1nccn1C)C(=O)C1CCN(C(=O)C2CC2)CC1,15.41
21,Cn1cc(NC(=O)Nc2ccccn2)cc(Cl)c1=O,10.33
22,CNc1oc(-c2ccc(OC)c(S(=O)(=O)N3CCCCC3)c2)nc1C#N,-6.371
23,Cc1ncc(CN2CC[C@@](C)(O)[C@H](Oc3cccc(F)c3)C2)cn1,104.1
24,CC(=O)Nc1nc(CN2CCOC(Cn3cncn3)C2)cs1 (stereo not given),64.84
25,c1cncc(CNC2CCc3ncnn3C2)c1 (stereo not given),100.1
26,O=C(O)C(F)(F)F.O=C(c1ccccc1)N1C[C@H]2CCC[C@@]2(COCc2ccncc2)C1,12.44
27,CCCc1noc(CCC(=O)N2CCCC(c3ccn[nH]3)C2)n1 (stereo not given),-9.271

row,SMILES,Percent Effect [%]
1,CC(C)(C)CN1CCCC(O)(CN2CCc3[nH]ncc3C2)C1=O (stereo not given),-1.805
2,O=S(=O)(c1ccccc1)N1CCOC(Cn2ccnc2)C1 (stereo not given),143.1
3,CN(C(=O)c1cc(F)ccc1F)[C@@H]1CC[C@@H](O)[C@@H]1O,103
4,Cc1nnc(SCCCNC(=O)Nc2ccc3c(c2)OCO3)s1,7.014
5,O=C(CN1CCN(c2ccc3nncn3n2)CC1)NC1CCCCC1,14.04
6,COCC(=O)N1CCC(c2cc(C(F)(F)F)n3ccnc3n2)CC1,-3.76
7,CCCC(=O)N1CCC(Nc2nc(O)cc(-c3ccsc3)n2)CC1,101
8,Cc1cccc2c1OCCC2NCc1c(C)nn(C)c1N(C)C (stereo not given),-23.23
9,CN1CCN(Cc2cnc3n2CCN(C(=O)c2ccoc2)C3)CC1,1.07
10,CCn1ccc2cc(NC(=O)CC3CCCO3)ccc21 (stereo not given),3.531
11,CCSCc1nc(O)c2nnn(C3CCN(Cc4ccco4)CC3)c2n1,93.96
12,CCN1CCN(S(=O)(=O)c2ncn(C)c2Cl)CC1,25.01
13,Cc1cc(N2CCCC(N(C)C)C2)n2nc(C)cc2n1 (stereo not given),4.471
14,CCC(CO)N(Cc1ccccn1)C(=O)c1ccc2c(c1)CCO2 (stereo not given),6.403
15,Cc1ccc(S(=O)(=O)NC(=O)c2cccc(OCC(N)=O)c2)s1,-0.7122
16,NC(=O)C1CN(C(=O)Nc2ccccc2N2CCCCCC2)CCO1 (stereo not given),3.966
17,N#CCCN1CC(O)CN(C(=O)c2cccc(C(F)(F)F)c2)CC1=O (stereo not given),98.63
18,Cc1noc([C@H]2COC[C@H]3CN(C(=O)Cc4ccc(F)cc4)C[C@H]32)n1,-6.311
19,Cc1cnn(C2CN(Cc3nnc(-c4ccccc4Cl)o3)C2)c1,0.6902
20,COc1c(CNC2CCc3cc(F)ccc32)c(C(C)C)nn1C (stereo not given),97.63
21,Cc1cc2cc(C(=O)N[C@@H]3CC[C@@H](N4CCNC(=O)C4)[C@@H]3O)ccc2o1,121.8
22,Cc1nc(O)cc(C2CCCN(C(=O)CN(C)c3ccccc3)C2)n1 (stereo not given),1.624
23,O=C(NC1CC1)c1cc(Cl)ccc1-n1cnnn1,2.892
24,c1ccc(-c2noc(CNC3CCCN(c4cccnn4)C3)n2)nc1 (stereo not given),15.74
25,CN(C)c1nc(N)nc(CN2CCC(c3ccccc3)CC2)n1,-7.992
26,CC(C)N(C)Cc1cc(=O)n2c(n1)CN(C(=O)c1ccnnc1)CCC2,96.43
27,Cc1ccc(CN(C)C(=O)NCC(=O)NC(C)(C)C)s1,-5.904

row,SMILES,Percent Effect [%]
1,CCc1noc(CN(C)C(=O)COc2cc(Cl)cc(Cl)c2)n1,-5.267
2,CCOCCCC(=O)NCc1ccc(N2CCCCC2)cc1,1.636
3,CC(C)CN1CCC(c2nc3c([nH]2)CC(C)(C)CNC3=O)C1 (stereo not given),-15.84
4,CC(C)n1ccnc1C1CCN(Cc2ccc(Cl)c(F)c2)CC1,-2.763
5,CCc1noc(C)c1C(=O)N1CCCC1c1c(C)nn(C)c1OC (stereo not given),-9.828
6,CN(CCO)Cc1nnc(C2CCN(C(=O)c3cccnc3)CC2)n1C,-5.743
7,N#Cc1cccc(C(=O)N2CC[C@H]3[C@H]2CCN3CC2CCOCC2)c1.O=C(O)C(F)(F)F,-18.46
8,CCOc1ccnc(N2CCN(C(=O)c3cccnc3O)CC2)n1,-0.2095
9,O=C1CCN(C(=O)C2(c3ccc(F)cc3)CCCC2)CCN1,-16.8
10,CO[C@H]1CCN(C(=O)c2ccc3oc(C)cc3c2)C[C@@]12CCCO2,93.08
11,CN1CC(Oc2ccccc2)=NC(SCC(=O)c2ccccc2)=N1,31.32
12,O=C(CN1CCN(CCO)CC1)NCCc1c(F)cccc1F,0.9837
13,CCn1cc2c(n1)C(COC)CN(c1ccc(C)nn1)C2.O=C(O)C(F)(F)F.O=C(O)C(F)(F)F (stereo not given),2.14
14,Cc1cc(-c2cnc(NC3CC3)nc2-c2ccco2)on1,84.65
15,OCc1cc2ccccc2nc1NCC1CC1,2.516
16,Cc1cccc(C(=O)N2CCC(Cc3cnc4[nH]ccc4c3)CC2)n1,-6.998
17,CN(C)c1nccc(NC(=O)c2ccncc2)n1,2.726
18,CCNC(=O)[C@@H]1CCCN1C1(C(=O)NC)CCC1.Cl,0.1969
19,O=C(NC1CC2(CCN(CCO)CC2)c2ccccc21)c1ccno1.O=C(O)C(F)(F)F (stereo not given),-3.484
20,Cc1nc(-c2ccco2)ccc1C(=O)N1CCc2nnc(N)cc2C1,-5.155
21,Cc1cnn(CC2CN(CC(=O)N(C)Cc3cccs3)CCO2)c1 (stereo not given),-3.9
22,CC(c1ccccc1F)N(CC(N)=O)C1CC1 (stereo not given),1.619
23,CCN1CCN(S(=O)(=O)N2CCc3ccccc3C2)[C@H]2CS(=O)(=O)C[C@H]21,-15.22
24,CCSc1ccc(C(=O)N2CC[C@](C)(O)[C@H](C)C2)s1,109.4
